An excerpt weighted towards active compounds, which were near 19% of everything screened.
TDP1 cell noCPT: qHTS for Inhibitors of human tyrosyl-DNA phosphodiesterase 1 (TDP1): qHTS in cells in absence of CPT; 420,000 tested, 15% active; AID 686978, 2013; Potency, µM (top dose mostly 46.2 µM), most hits filed as inhibitors; DT40 Tdp1-/- hTDP1 cells, no CPT, ATP luminescence, 48 h; further: nearly all actives have a fitted effect of over 55% in size
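Chicken DT40 Tdp1-/- cells stably complemented with human TDP1 were seeded at 400 cells/well with DMSO in place of 20 nM camptothecin. After compound pinning, cells grew at least 48 hr at 37 °C; viability read by CellTiter-Glo luminescence.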
KB-3-1 cytotox: KB-3-1 parental cell cytotoxicity; KB-3-1 viability, CellTiter-Glo ATP luminescence, 72 h; 400,000 tested, 1.4% active; Potency, µM (series often up to 46.1 µM), hits mostly cytotoxic; further: nearly all actives have a fitted effect of over 60% in size
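72 h, 37 °C compound treatment of KB-3-1 parental cells; CellTiter-Glo added, 10 min, luminescence read. Data corrected against DMSO-only plates and normalized before curve fitting.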
KB-V1 cytotox: KB-V1 MDR subline cytotoxicity; KB-V1 MDR cells viability, CellTiter-Glo, 72 h; Potency, µM (series often up to 46.1 µM), actives largely listed as cytotoxic; 400,000 tested, 3.4% active; further: nearly all actives have a fitted effect of over 60% in size
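Cytotoxicity toward P-gp-expressing KB-V1 cells was determined as loss of CellTiter-Glo luminescence after 72 h at 37 degrees C. Compounds were tested in quantitative HTS format across a concentration range, with curves fitted to normalized data.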
DT40 TDP1 CPT: growth inhibition of DT40 Tdp1-/-;hTDP1 cells with camptothecin (screen for TDP1 inhibitors). chicken DT40 Tdp1-/-;hTDP1 cells + 20 nM CPT, ATP luminescence, 48 h. Potency, µM (series often up to 46.2 µM), actives largely listed as inhibitors. 420,000 tested, 12% active. AID 686979; further: nearly all actives have a fitted effect of over 55% in size
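Chicken DT40 Tdp1-/- cells stably complemented with human TDP1 were seeded at 400 cells/well in medium containing 20 nM camptothecin, exposed to pin-transferred compounds, and grown at 37 °C for at least 48 hr. Viability was read as ATP luminescence.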
HT1080-NT tox: kills 2HG-producing HT-1080-NT fibrosarcoma cells. HT-1080-NT fibrosarcoma viability, CellTiter-Glo ATP luminescence, 48 h. Potency, µM (series often up to 46.1 µM), actives largely listed as cytotoxic. 360,000 tested, 1.6% active;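 further: NT is the 2HG producing partner of a matched IDH1 knockdown line; nearly all actives have a fitted effect of over 55% in size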
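Luminescent CellTiter-Glo readout after 48 hours of compound exposure at 37 degrees C defined viability of HT-1080-NT cells. Activity was normalized to DMSO wells and cell-free media wells; concentration-response curves were fitted and assigned curve classes.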
HT1080 IDH1KD tx: kills HT-1080 cells with IDH1 knockdown. HT-1080 IDH1 knockdown viability, ATP luminescence, 48 h. 360,000 tested, 2% active. AID 686971. Potency, µM (highest dose often 46.1 µM), most hits filed as cytotoxic
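Cytotoxicity counter-line: IDH1KD HT-1080, 48 h, CellTiter-Glo. Curves classed by r2, magnitude and activity.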
Numbers stand for hits; 0 = inactive; ? = inconclusive; - = no result shown; [ ] = dose if it differs, or a comment. The call rests on the fitted dose curve; in most records, active means well fitted curve in the direction sought with a large enough effect; inconclusive means small, poorly fitted or top-dose-only effect, or another doubt; inactive means no such curve, though single readings can be large; an effect the other way counts as inactive or inconclusive.

SMILES	TDP1 cell noCPT	KB-3-1 cytotox	KB-V1 cytotox	DT40 TDP1 CPT	HT1080-NT tox	HT1080 IDH1KD tx
COCCCNC(=O)Cn1c(=O)n(-c2cccc(C)c2)c(=O)c2c3c(sc21)CN(C(C)=O)CC3	0	0	0	0	-	-
Cc1cccc(NC(=O)c2nc[nH]c2C(=O)N[C@@H](C)c2ccccc2)c1	29µM	0	0	23µM	?	15µM
CCO[C@@H]1OC(C(=O)NC2CC2)=C[C@H](C2CCCCC2)[C@H]1CCCO	?	0	0	?	0	0
CC[C@]12c3[nH]c4ccc(OC)cc4c3CCN1C(=O)C(CC(=O)NCCc1ccccn1)C[C@@H]2C(=O)N1CCN(C(=O)C2CC2)CC1 (stereo partly drawn)	0	0	0	0	0	0
CCN1CCN(c2cc(C)c3cc(NC(=O)Cc4ccccc4OC)ccc3n2)CC1	0	0	0	0	0	0
Cc1cc(C)n(-c2nnc3n2N=C(c2ccccc2)CS3)n1	0	0	0	0	0	0
c1cc(-c2cnc3cccnn23)c2cccnc2c1	?	0	0	9.2µM	0	0
O=C(NCc1ccccc1Br)c1cnc2sc(N3CCCCCC3)nn2c1=O	4.1µM	-	-	23µM	-	-
COc1ccc(Oc2ncnc3c2oc2ccccc23)cc1	?	0	0	?	-	-
Cc1ccc(OCC(=O)NNC(=S)NC(=O)c2ccc(Br)o2)c(C)c1	13µM	0	0	?	0	0
COc1ccc(CCNC(=O)C(CC(C)C)N2Cc3ccccc3C2=O)c(OC)c1OC (stereo not drawn)	?	0	0	?	-	-
COC(=O)C(NS(=O)(=O)c1ccc(N2CCCC2=O)cc1)c1ccccc1 (stereo not drawn)	0	0	0	0	0	0
Oc1c(C(c2ccccc2)N2CCOCC2)ccc2ccccc12 (stereo not drawn)	9.2µM	?	0	8.2µM	0	0
Cc1nn(Cc2noc(C(=O)NC(C)c3ccccc3)n2)c(C)c1Br (stereo not drawn)	0	0	0	?	-	-
Cc1cc(O)c(C(c2cccc(F)c2)N2CCN(c3ccccc3)CC2)c(=O)n1Cc1ccco1 (stereo not drawn)	0	0	0	0	-	-
CCC(C)C(NC(=O)C1CCC(C)CC1)C(=O)Nc1ccc(OC)cc1 (stereo not drawn)	0	?	?	?	0	0
O=c1c2ccccc2nnn1CSc1ccc2c(c1)OCCO2	0	0	23µM	0	0	0
CCCCn1cnc2c(sc3nc4c(cc32)CSC(C)(C)C4)c1=O	?	0	20.6µM	?	0	0
N#Cc1ccc(C(=O)Nc2nnc(-c3ccco3)o2)cc1	6.51µM	?	?	?	0	0
CCOC(=O)c1cc2c(=O)n3ccccc3nc2n(CC2CCCO2)c1=NC(=O)c1cccc(C(F)(F)F)c1 (stereo not drawn)	0	0	0	0	-	-
Cc1ncc2c(c1CNC(=O)c1ccccc1F)CCN(C(=O)c1ccc3c(c1)OCCO3)C2	0.13µM	-	-	0.058µM	-	-
COc1cc(C2CC(c3cccs3)=NN2C(=O)CCl)ccc1OC(F)F (stereo not drawn)	4.1µM	?	15µM	4.6µM	1.6µM	2.6µM
Cc1c(O)ccc(NC(=O)/C=C/c2ccccc2)c1C	14.6µM	0	0	18.4µM	0	0
C[C@H](CO)N1C[C@H](C)[C@@H](CN(C)S(C)(=O)=O)Oc2ccc(NC(=O)Cn3cnnn3)cc2C1=O	0	0	0	0	0	0
CCNc1nc(NC(C)(C)C)nc(N2CCCC2)n1	?	?	?	18µM	0	?
SMILES	TDP1 cell noCPT	KB-3-1 cytotox	KB-V1 cytotox	DT40 TDP1 CPT	HT1080-NT tox	HT1080 IDH1KD tx
O=C(c1ccccc1)c1c[nH]c(C(=O)NNc2cccc(Cl)n2)c1	0	0	0	0	0	0
COc1ccc(CCNC(=O)C(=O)NCCC2CCCCN2S(=O)(=O)c2ccccc2)cc1 (stereo not drawn)	23µM	0	?	23µM	0	0
Fc1ccccc1-c1nc2ccccc2[nH]1	0	0	0	0	0	0
Cc1ccccc1Cc1nc2cccnc2n1C1CCN(C(=O)CC2NC(=O)c3ccccc32)CC1 (stereo not drawn)	?	-	-	0[9.04 µM]	-	-
O=C(NC(c1ccc(Cl)cc1)c1ccsc1)C1CCN(Cc2cccc(Cl)c2)CC1 (stereo not drawn)	4.6µM	?	?	5.2µM	?	?
CC1=C(C(=O)Nc2ccccc2)C(c2ccc[nH]2)n2ncnc2N1 (stereo not drawn)	?	?	0	?	-	-
COc1cc(NC(=O)c2c(F)c(F)c(OC)c(F)c2F)ccc1NC(=O)c1cccs1	18.4µM	0	?	20.6µM	0	0
CCOC(=O)Nc1ccc2c(CN3C(=O)NC(CC)(CC)C3=O)cc(=O)oc2c1	?	0	0	?	0	0
Cc1ccc2c(CN3CCOCC3)cc(=O)oc2c1C	0	0	0	0	0	0
Cc1ccc([C@@H]2CC(=O)[C@@H]3CN(S(=O)(=O)c4ccc(C)cc4)[C@H](c4ccc(Cl)cc4)C[C@@H]3N2S(=O)(=O)c2ccc(Cl)cc2)cc1	?	0	0	0	0	0
COc1ccc2[nH]c3c(c2c1)CCN1C(=O)N([C@@H](C)C(=O)NCc2ccccc2)C(=O)[C@]31C	?	0	0	?	0	0
O=C(CSC1=Nc2ccccc2N=C(c2ccc(F)cc2)C1)Nc1ccccc1	?	0	0	?	-	-
Cc1ccc(C(=O)Nc2ccc3nccnc3c2)cc1	16µM	0	?	?	0	0
CC1Cc2ccccc2N1C(=O)CNc1cccc(S(=O)(=O)N2CCCC2)c1 (stereo not drawn)	21µM	0	?	15µM	0	0
COc1ccc(OC)c(CNc2ncc(-c3cccc([N+](=O)[O-])c3)n2C)c1	?	0	0	16.4µM	0	0
CN(CC(=O)Nc1cccc(F)c1)C(=O)c1ccc(N2CCCC2)c([N+](=O)[O-])c1	16µM	0	0	16µM	0	0
CCOc1cc(/C=N/Nc2nnc(C)n2N)ccc1OC(C)=O	16µM	0	0	?	16µM	21µM
C=C(/C=C/c1ccc(N(C)C)cc1)c1nc2ccccc2s1	0.112µM	0	?	0.0891µM	-	-
c1csc(CNc2nc(CN3CCCC(c4nc5ccccc5o4)C3)nc3ccccc23)c1 (stereo not drawn)	?	-	-	0[9.04 µM]	-	-
CCC1CCCCN1C(=O)COc1ccc(N(C)S(=O)(=O)c2ccc(C)cc2)cc1 (stereo not drawn)	14.6µM	?	?	20.6µM	0	0
CCOC(=O)Nc1cc2c(c(N)n1)N=C(c1ccccc1)CN2	0.041µM	0.18µM	0.13µM	0.21µM	0.46µM	?
C[C@H](CO)N1C[C@H](C)[C@@H](CN(C)C(=O)Nc2ccccc2)Oc2ncc(-c3ccc(C#N)cc3)cc2C1=O	0	0	0	0	0	0
CCCC#Cc1ccc2c(c1)O[C@@H](CN(C)Cc1ccc3c(c1)OCO3)[C@H](C)CN([C@@H](C)CO)S2(=O)=O	2.31µM	20.6µM	?	7.31µM	?	?
CCc1noc(C)c1C(=O)Nc1nc(-c2ccc(OC)c(OC)c2)cs1	?	0	10.3µM	?	0	0
COc1ccc(Cn2ccc3nc(C)c(C(=O)Nc4cc(OC)c(OC)c(OC)c4)cc3c2=O)cc1	?	0	0	?	-	-
